Results from PubChem BioAssay (NCI).
The panel holds about 79,000 compounds, 15% with a hit somewhere; the sample as a whole holds those more often. The source made the active and inactive calls. No stated cut-off is given here; in the data, active means growth inhibition above about 70%; inactive means the rest.

Columns and labels:
[1] = NCI Yeast Anticancer Drug Screen. Data for the rad50 strain (AID 155);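 further: 0% = growth of vehicle-only cultures of the same strain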; settings: S. cerevisiae rad50 strain growth inhibition, stronger effect = higher value
Method in brief: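 Relative growth inhibition (compound vs vehicle) was measured in yeast with a defined repair-gene alteration.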

[2] = NCI Yeast Anticancer Drug Screen. Data for the mec2-1 strain (AID 157); settings: S. cerevisiae mec2-1 strain, stronger effect = higher value
Method in brief: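 Vehicle-treated cultures served as reference for growth inhibition of compound-exposed mec2-1 yeast.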

[3] = NCI Yeast Anticancer Drug Screen. Data for the sgs1 mgt1 strain (AID 161);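 further: 0% = growth of cultures given vehicle only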; settings: S. cerevisiae sgs1 mgt1 strain, stronger effect = higher value
Method in brief: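 Read-out: growth inhibition vs vehicle controls. Cells: mutant yeast strain deficient in DNA damage repair.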

[4] = NCI Yeast Anticancer Drug Screen. Data for the cln2 rad14 strain (AID 165);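 further: 0% = growth equal to vehicle treated cultures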; settings: S. cerevisiae cln2 rad14 strain, stronger effect = higher value
Method in brief: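 Each compound was tested on cln2 rad14 yeast. Inhibition of growth was calculated against vehicle-exposed controls.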

[5] = NCI Yeast Anticancer Drug Screen. Data for the bub3 strain (AID 167); settings: S. cerevisiae bub3 mutant strain, stronger effect = higher value
Method in brief: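 Screening used yeast with an engineered genetic alteration affecting cell cycle control. Compound-exposed cultures were compared with vehicle cultures, and reduced growth was taken as inhibition.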

[6] = NCI Yeast Anticancer Drug Screen. Data for the mlh1 rad18 strain (AID 175); settings: S. cerevisiae mlh1 rad18 strain growth inhibition, stronger effect = higher value
Method in brief: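 Vehicle-treated cultures served as the reference for growth inhibition in a yeast strain carrying DNA damage repair alterations exposed to each compound.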

[7] = at 5.0 µM (retest, dose inferred, filed as 0.5)
[8] = at 50.0 µM (retest, dose inferred, filed as 5.0)

Structure (SMILES)	growth inhibition [1, 7]	growth inhibition [1, 8]	growth inhibition ([1]; at 50.0 µM)	growth inhibition [2, 7]	growth inhibition [2, 8]	growth inhibition ([2]; at 50.0 µM)	growth inhibition [3, 7]	growth inhibition [3, 8]	growth inhibition ([3]; at 50.0 µM)	growth inhibition [4, 7]	growth inhibition [4, 8]	growth inhibition ([4]; at 50.0 µM)	growth inhibition [5, 7]	growth inhibition [5, 8]	growth inhibition ([5]; at 50.0 µM)	growth inhibition [6, 7]	growth inhibition [6, 8]	growth inhibition ([6]; at 50.0 µM)
Cc1cc[n+](C2=C(Nc3c(C)cccc3C)C(=O)c3ccccc3C2=O)cc1	44% (inactive)	88% (active)	89.7% (active)	5% (inactive)	61% (inactive)	73.2% (active)	-6% (inactive)	67% (inactive)	68.1% (inactive)	-7% (inactive)	54% (inactive)	15.2% (inactive)	6% (inactive)	66% (inactive)	48.4% (inactive)	-1% (inactive)	51% (inactive)	71.2% (active)
O=[N+]([O-])c1cc(-c2ccccc2)ccc1O	-3% (inactive)	10% (inactive)	98% (active)	5% (inactive)	12% (inactive)	98.7% (active)	-1% (inactive)	7% (inactive)	97.4% (active)	-3% (inactive)	2% (inactive)	98% (active)	0% (inactive)	-2% (inactive)	96.2% (active)	-1% (inactive)	7% (inactive)	98.8% (active)
CC1(CO)C(O)CCC2(C)C1CCC1CC3CC12CCC3(O)CO (configuration not stated)	4% (inactive)	87% (active)	-3.35% (inactive)	65% (inactive)	99% (active)	-18.8% (inactive)	1% (inactive)	80% (active)	19.1% (inactive)	-13% (inactive)	68% (inactive)	-0.7% (inactive)	-27% (inactive)	77% (active)	-10% (inactive)	14% (inactive)	91% (active)	3.7% (inactive)
Cc1ccc(C(=O)C2C(c3ccccc3)N2C2CCCCC2)cc1 (configuration not stated)	0% (inactive)	95% (active)	11.1% (inactive)	-8% (inactive)	88% (active)	7.95% (inactive)	-1% (inactive)	89% (active)	57.5% (inactive)	-20% (inactive)	96% (active)	0.3% (inactive)	-8% (inactive)	85% (active)	19.8% (inactive)	2% (inactive)	92% (active)	71.6% (active)
